Bioassay records deposited in PubChem BioAssay by National Center for Advancing Translational Sciences (NCATS).
Shown is part of a subset that was picked to be rich in hits.
GRP78 ERSR act = ER stress response induction in glioma. Potency, µM, actives largely listed as activators. U87-MG GRP78 promoter luciferase reporter, 16 h. AID 602332. hit rate 0.02% among 420,000; note: series mostly up to about 76 µM; nearly all actives have a fitted effect of over 35% in size
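ERSR induction read as luciferase luminescence (Bright-Glo, 10 min at room temperature) in stably transfected human U87-MG glioma cells exposed to compounds for 16 h, using GRP78 as sensor.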
ALOX12 inh = ALOX12 (human) lipoxygenase inhibition; Potency, µM (doses to about 108 µM), most hits filed as inhibitors; hit rate 1.1% among 580,000; purified 12hLO, xylenol orange hydroperoxide absorbance; P18054
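Purified human 12hLO at 150 nM in 25 mM Hepes, 0.01% Triton X-100, pH 7.0, preincubated 15 min at room temperature with compound. Reaction started with 40 uM arachidonic acid, 30 min at room temperature. Hydroperoxide measured by Fe-xylenol orange, 573/405 nm absorbance ratio.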
G9a inh = inhibitors of human histone lysine methyltransferase G9a; Q96KQ7; G9a H3K9 monomethylation, AlphaScreen, 2 h; Potency, µM (titrated, usually from 102 µM), usual class: inhibitors; hit rate 8.8% among 350,000; AID 504332; note: nearly all actives have a fitted effect of over 75% in size
Target sequence (Q96KQ7 913-1193 limits assumed): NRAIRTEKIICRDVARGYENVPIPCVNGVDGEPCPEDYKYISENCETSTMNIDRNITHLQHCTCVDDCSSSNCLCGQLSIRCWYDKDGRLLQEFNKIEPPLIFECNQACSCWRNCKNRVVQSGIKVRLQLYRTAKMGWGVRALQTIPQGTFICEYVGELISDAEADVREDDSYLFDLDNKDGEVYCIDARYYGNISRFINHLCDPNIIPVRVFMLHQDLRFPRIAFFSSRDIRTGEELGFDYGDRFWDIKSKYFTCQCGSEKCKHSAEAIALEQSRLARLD
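Enzyme 20 nM + cpd, 15 min RT; add b-H3K9 pep 500 nM / SAM 20 uM; 2 h RT; anti-H3K9me1 Ab 0.5 ug/mL + SA donor / anti-rabbit acceptor beads 20 ug/mL each, 10 min; AlphaScreen read.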
Sfp inh = inhibitors of Bacillus subtilis Sfp phosphopantetheinyl transferase; Biochemical Sfp PPTase activity, qHTS; Potency, µM, most hits filed as inhibitors; hit rate 3.5% among 310,000;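 note: the enzyme is Sfp with the accession as filed and its product quenches rhodamine fluorescence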
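Reaction rates are the 30-min fluorescence difference (ex 525, em 598 nm) in wells containing 15 nM Sfp, 5 uM rhodamine-CoA and 12.5 uM BHQ-2-YbbR at pH 7.6 with 10 mM MgCl2.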
VDR inh = blocks the human vitamin D receptor | Potency, µM, most hits filed as inhibitors | VDR-SRC2-3 peptide fluorescence polarization, 2 h | hit rate 0.93% among 400,000 | P11473
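Signal is fluorescence polarization, reporting how far test compounds block the interaction of VDR with the SRC2-3 coregulator peptide after a 2 h room-temperature incubation.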
Each line names hits and unclear results; the compound was inactive in the other large screens; ! = repeats disagree. Calls come from the whole dose curve; as a rule, active = well fitted curve in the direction sought with a large enough effect; inconclusive = small, poorly fitted or top-dose-only effect, or another doubt; inactive = no such curve, though single readings can be large; an effect the other way counts as inactive or inconclusive.

CC(=O)c1sc2nc(C)c3c(c2c1N)CCCC3	ALOX12 inh inconclusive, Sfp inh inconclusive
CC(=O)Oc1ccc2c(-c3ccc(F)cc3)noc2c1	none (no result: GRP78 ERSR act, G9a inh, Sfp inh, VDR inh)
O=[N+]([O-])c1c(NCCCO)cc(N2CCCCCC2)c2nonc12	G9a inh inconclusive
Cc1ccc(CSc2nnc(SCC(=O)N/N=C/C=C/c3ccco3)s2)cc1	G9a inh inconclusive, Sfp inh 39.8µM
O=C1CSC(=S)N1N=Cc1ccccc1O	ALOX12 inh 6.3µM, VDR inh inconclusive (no result: G9a inh, Sfp inh)
CN(C)c1ccc(C(CN)c2c[nH]c3ccccc23)cc1 (centres undefined)	ALOX12 inh inconclusive, G9a inh 32µM, Sfp inh 50µM
Cc1ccsc1CN(C(=O)COc1ccc(Cl)cc1)C1CCS(=O)(=O)C1 (centres undefined)	none (no result: GRP78 ERSR act, Sfp inh)
N#C/C(=N/Nc1ccc(OC(F)(F)F)cc1)C(N)=S	ALOX12 inh inconclusive, Sfp inh inconclusive (no result: G9a inh)
Cc1cc(CS(=O)(=O)Cc2ccccc2Cl)no1	none (no result: GRP78 ERSR act, G9a inh, Sfp inh, VDR inh)
Cc1nn(-c2ccccc2)c(C)c1CN(C)S(=O)(=O)c1ccc(Cl)c(Cl)c1	none (no result: GRP78 ERSR act, G9a inh, Sfp inh, VDR inh)
Cc1cc(-c2ccccc2)nc2cc(C(=O)OC(C)C)nn12	none
O=C(O)CCNS(=O)(=O)c1ccc(Cl)cc1	none (no result: GRP78 ERSR act, G9a inh, Sfp inh, VDR inh)
CCCN(CCC)CCNC(=O)COCc1cc(-c2cccs2)on1	none (no result: GRP78 ERSR act, G9a inh, Sfp inh, VDR inh)
CC(C)(C)c1cc(C(=S)N2CCCC2)cc(C(C)(C)C)c1O	ALOX12 inh inconclusive, Sfp inh 39.8µM, VDR inh inconclusive (no result: G9a inh)
COc1ccc2c(c1)sc1nc(-c3ccccc3)cn12	Sfp inh 50µM
CN(C)c1ccc(C(=O)/C=C/c2ccc(C#N)cc2)cc1	none (no result: GRP78 ERSR act, G9a inh, Sfp inh, VDR inh)
COc1ccc(CC(=O)Nc2c(C(=O)N3CCN(c4ccccc4OC)CC3)oc3ccccc23)cc1OC	G9a inh 35µM
COc1ccc(-c2cnc3c(c2)CCC3(C#N)C#N)cc1	VDR inh 79µM
O=C(O)Cc1ccc(C(=O)c2ccccc2)s1	ALOX12 inh inconclusive, G9a inh 18µM
COC(=O)c1cc2occc2n1Cc1ccc(Cl)cc1	G9a inh 50µM
CCCN1CCC(N(C)C(=O)c2ccc(N(C)C)c(F)c2)CC1	none (no result: GRP78 ERSR act, G9a inh, Sfp inh, VDR inh)
N#C/C(=C\c1ccc(OCc2ccc(C#N)cc2)cc1)c1nc2ccccc2[nH]1	none (no result: GRP78 ERSR act, G9a inh, Sfp inh, VDR inh)
CCCCN1CCc2[nH]cnc2C1c1cc(C)ccc1F (centres undefined)	none (no result: GRP78 ERSR act, G9a inh, Sfp inh, VDR inh)
O=S1(=O)CCN(Cc2cccc(C(F)(F)F)c2)CC1	none
COc1ccc(NC2CCCN(C(=O)c3cc4ncccn4n3)C2)cc1 (centres undefined)	G9a inh 35µM
CN(CCOC(=O)/C=C/c1ccccc1)Cc1ccccc1	none (no result: GRP78 ERSR act, G9a inh, Sfp inh, VDR inh)
Cc1ccc(CNCc2ccco2)cc1	ALOX12 inh inconclusive, G9a inh 22µM
O=C1CCCC2=C1C(c1ccco1)Nc1ccc3ccccc3c12 (centres undefined)	G9a inh 16µM, Sfp inh 45µM
CCOC(=O)c1ccccc1NC(=O)N1CCn2c(C)ccc2C1CC (centres undefined)	G9a inh 22µM
O=C(c1ccc(S(=O)(=O)N2CCC(c3nc4ccccc4[nH]3)CC2)cc1)N1CCOCC1	ALOX12 inh 5.6µM, G9a inh 7.9µM, Sfp inh 50µM
O=C(CSc1ccc(-c2ccco2)nn1)NCCc1ccccc1	G9a inh 35µM, Sfp inh 32µM
Oc1ccc(-c2csc(Nc3ccc4c(c3)OCO4)n2)c(O)c1	GRP78 ERSR act inconclusive, ALOX12 inh 32µM (no result: G9a inh, Sfp inh)
CN(C)S(=O)(=O)c1ccc2c(c1)cc(C(=O)NCCc1ccco1)n2C	none (no result: GRP78 ERSR act, G9a inh, Sfp inh, VDR inh)
COC(=O)c1ccc(C(C2C(=O)CC(C)(C)CC2=O)C2C(=O)CC(C)(C)CC2=O)cc1	G9a inh inconclusive, VDR inh inconclusive
O=C(Nc1cccc(F)c1)c1ccc(-c2ccccc2C(F)(F)F)o1	ALOX12 inh inconclusive, G9a inh 45µM (no result: GRP78 ERSR act, VDR inh)
COc1ccc(-n2c(=O)c3ccccc3c3ccccc3c2=O)c(OC)c1	G9a inh 10µM
COCc1ccc(CNC(=O)/C=C/c2sccc2C)cc1	none (no result: GRP78 ERSR act, G9a inh, Sfp inh, VDR inh)
CC1(NC(=O)c2n[nH]c(=O)c3ccccc23)CCS(=O)(=O)C1 (centres undefined)	none (no result: GRP78 ERSR act, G9a inh, Sfp inh, VDR inh)
COc1ccc(N2C(=O)CC(SCCc3nc4ccccc4[nH]3)C2=O)cc1 (centres undefined)	none (no result: G9a inh)
O=C(CN1CCOCC1)Nc1ccc(OC(F)(F)F)cc1	ALOX12 inh inconclusive, G9a inh 7.1µM
